Bioassay records as filed in PubChem BioAssay.
The list is not random: actives were taken first. Their share in the collection is about 0.44%.
YopH inh – YopH (Yersinia) phosphatase inhibition; hit rate 0.16% among 140,000; inhibition, % (no concentration beside the values); fluorescence Ex485/Em525; in the data active means inhibition above about 50%
RmlC RmlD mix – inhibitors of RmlC and RmlD coupled enzymes | RmlC/RmlD coupled enzyme inhibition, 384-well mixture HTS | inhibition, % at 5.5 µM | hit rate 0.39% among 110,000 | AID 1532; in the data active means inhibition above about 30%, passing the limit was not always enough
Hits are given with their value; n = inactive; u = inconclusive; x = no result given; + = active, no number.

SMILES	YopH inh	RmlC RmlD mix
CCn1c(SCC(=O)Nc2ccc(N(C)C)cc2)nnc1-c1cccc(C)c1	n	n
N#Cc1cc2c(nc1SCC(N)=O)CCCCC2	n	n
Cc1cc(OC(=O)c2ccco2)c2c3c(c(=O)oc2c1)CCC3	n	n
Cc1cc(C)cc(Nc2ncc3c(n2)CCCC3=O)c1	n	n
Cn1nnnc1SCc1ccc([N+](=O)[O-])cc1	n	x
CCc1ccc(N(CC(=O)Nc2nc3ccc(C)cc3s2)S(=O)(=O)c2c(C)noc2C)cc1	n	n
Cc1cccn2c(=O)c3cc(C(=O)NC(C)C)c(=N)n(Cc4ccncc4)c3nc12	n	x
FC(F)(F)c1ccc(C2[C@H]3CN(Cc4cccnc4)[C@H](c4ccccc4)C34CC2(c2ccccc2)C4)cc1 (stereo not given in full)	x	n
Oc1ccc(Nc2nc3ccccc3nc2Nc2ccc(O)cc2)cc1	70.5	n
COc1ccccc1C(=O)N/N=C/c1cnc2ccccc2n1	n	x
Oc1ccc(CNCC2COc3ccccc3O2)cc1 (stereo not given)	n	n
COc1ccc2cc3cc(C(=O)NCc4ccccn4)oc3nc2c1	n	x
C=CCn1c(=N)c(C(=O)NCCCOC)cc2c(=O)n3cccc(C)c3nc21	n	50.1
COCCCNC(=O)CC(NS(=O)(=O)c1ccc(C)cc1)c1ccco1 (stereo not given)	n	n
CC(=O)N/C(=C\c1ccc(F)cc1)C(=O)N(C)C	n	x
COC(=O)CCC(=O)Oc1ccc(OC(=O)CCC(=O)OC)cc1	59.1	x
Cn1c(=O)c(-c2ccccc2)nn2c3ccccc3nc12	n	n
COC(=O)C1=CN(CC2CCCO2)C=C(C(=O)OC)C1c1ccsc1 (stereo not given)	n	57.8
CCCCCCc1cc2cc(-c3nnc(-c4ccccc4O)o3)c(=O)oc2cc1O	n	162.2
CC(C)OCCCNC(=O)CCSc1ccc(Cl)cc1	n	n
Cc1cc(=O)oc2cc(OCC(=O)OCC(=O)NCc3ccc4c(c3)OCO4)ccc12	n	37
CSc1nnc(C)c(=O)n1COC(=O)c1ccc(S(=O)(=O)N(C)C)cc1	n	x
C=CCNC(=O)c1ccc2c(c1)S(=O)(=O)c1ccccc1C2=O	x	n
Nc1cc2nsnc2cc1Br	99.6	n
CCC(NC(=O)OC(C)(C)C)C(=O)Oc1cc(C)cc2oc(=O)c3c(c12)CCC3 (stereo not given)	n	n
SMILES	YopH inh	RmlC RmlD mix
CCCn1c(SCC(=O)NCCc2ccc(Cl)cc2Cl)n[nH]c1=O	n	n
CCC(C(=O)NC1CCCCC1)n1c(SCc2ccccc2F)nc2ccncc21 (stereo not given)	n	n
Cc1ccc(C(C[N+](=O)[O-])c2c(C)[nH]n(-c3ccccc3)c2=O)cc1 (stereo not given)	82.8	x
O=C(N/N=C/c1cccc(F)c1)c1c(O)c2c([nH]c1=O)CCCC2	n	x
Cc1cnc(-c2nnc(N(C)C(=O)C3CCOC3)s2)cn1 (stereo not given)	n	x
CCOC(=O)c1cc2c(nc1N)CC(C)(C)OC2	n	39
CCN(CC)c1ccc(/C=N/Nc2ccccc2)c(O)c1	50.6	n
C=CCSc1nc2sc(-c3ccccc3)cc2c(=O)n1N	n	n
CCOC(=O)NC(=O)C(=CNc1ccccc1C)C(=O)NC(=O)OCC	n	x
CCn1c(SCC(=O)Nc2ncc(C(F)(F)F)cc2Cl)nnc1-c1ccccc1	n	x
CC(C)CNC(=O)c1cccc(NC(=O)Cc2ccc(Br)cc2)c1	n	x
C#CCn1cc(C=C2C(=O)c3ccccc3C2=O)c2ccccc21	50.8	x
COc1ccccc1NC(=O)CSc1nc2ccccc2cc1Cc1ccccc1	n	n
COc1cccc(-n2nc(C(C)=O)c(C#N)c2-c2ccco2)c1	n	x
O=C(O)c1cc2c(s1)-c1ccccc1OC2	n	u
CCOC(=O)c1ccc(Oc2c(C)oc3cc(OS(C)(=O)=O)ccc3c2=O)cc1	n	x
CC(=O)Nc1nonc1-c1nc2ccccc2n1CCC(C)C	n	x
CCO/C=C1/C(=O)N(CC)c2ccccc21	n	x
O=C(NCCSCc1c(F)cccc1Cl)c1ccc(CN2CCOCC2)cc1	n	x
COc1ccc(-c2c3c(=O)n(C)c(=O)n(C)c3cn2-c2cc(OC)ccc2OC)cc1	n	n
Cc1noc(NS(=O)(=O)c2ccc(NC(=O)CCCOc3ccc(Cl)cc3Cl)cc2)c1C	92	n
CCNc1cc2n(c(=O)n1)CCc1cc(OC)c(OC)cc1-2	n	n
COCCCn1c(N)c(C(=O)OCCOC)c2nc3ccccc3nc21	51	n
O=C(/C=C/c1ccc([N+](=O)[O-])cc1)OCC(=O)N1c2ccccc2Sc2ccccc21	53	x
COC(=O)N(NC(=O)C(O)(CCC(C)C)CCC(C)C)c1ccccc1	69.7	x
SMILES	YopH inh	RmlC RmlD mix
Cc1ccc(C(=O)c2c(C)oc3c2C(=O)C(=O)c2ccccc2-3)cc1	69	n
COC(=O)CON1C(=O)c2ccccc2C1=O	n	n
Cc1cc(C)cc(NC(=O)Cc2ccc(-n3cccc3)cc2)c1	n	x
COCCNC(=O)c1c(NC(=O)c2ccco2)n(Cc2ccccc2)c2nc3ccccc3nc12	n	n
CCCc1c(C)c(C#N)c2nc3ccccc3n2c1NCCCN1CCOCC1	n	n
O=C1CC(c2ccccc2)c2cc(O)ccc2O1 (stereo not given)	70.0	n
O=C(CCC(=O)c1ccccc1)NCCc1c[nH]c2ccccc12	n	x
COC(=O)c1ccc(Cl)c(NC(=O)CN2CCN(Cc3ccccc3)CC2)c1	63.7	n
CC1(c2nnc(-c3ccc(Cl)cc3)o2)CC(c2cccnc2)=NO1 (stereo not given)	x	n
COc1ccc(-n2c(NC(=O)c3ccco3)c(C#N)c3nc4ccccc4nc32)cc1	90.3	n
Cc1ccc(C)c(S(=O)(=O)NC(C)C(=O)Nc2ccc(-c3nc4ccccc4s3)cc2)c1 (stereo not given)	n	n
O=C(Nc1cccnc1)/C(N=Nc1cccnc1)=C(\O)c1ccccc1	n	x
Cc1cc(Br)ccc1NCc1ccccn1	n	n
CCc1cc(=O)oc2c(C)c(O)c(CN3CCCCC3)cc12	n	92.6
O=C(O)C1C2C=CC(C2)C1C(=O)NCc1ccc(Cl)c(Cl)c1 (stereo not given)	n	x
O=C(NC(Cc1c[nH]c2ccccc12)c1nnc2n1CCCCC2)c1cccs1 (stereo not given)	55.4	n
COc1cccc(-n2nnnc2SCC(=O)c2ccc(NC(C)=O)cc2)c1	n	n
O=C(c1cccs1)N1CCN=C1SCc1cccnc1	50.5	n
CC(=O)[C@H]1[C@@H]2C(=O)N(c3cccc(Cl)c3)C(=O)[C@@H]2[C@H]2c3ccccc3C=CN21	67	n
O=c1[nH]c(Nc2ccccn2)cc2ccccc12	x	n
